target: CHID1; assay: pooled miR-30 sensor sort-seq; sequence = guide strand; conditions: shRNA
Note: reference of the scale not given here.

| Sequence | sensor-assay potency score (higher = more potent) |
| --- | --- |
| TATCTCATCCTCACTGTCTAAG | -0.858 |
| TTTGCCGAGCAGTAGCTGCGAT | -0.629 |
| TAGTCCATACCATAGAAGTTGA | -1.13 |
| TGAAAACTGACTCTTCTCCAGC | -0.645 |
| TAGTCGTAGGTCATGAGGCTGA | -0.661 |
| TTCGCCACTTGGACTTCGGGTC | -0.182 |
| TGTAGAGTAGTCGTAGGTCATG | -1.27 |
| TTCAGTGTCTGGATGTACCTGG | 0.597 |
| ATGCGCTGTAGAGTAGTCGTAG | -0.323 |
| TCACTGTCTAAGACGTTCCGGA | -0.147 |
| TTTGAGGTCCGTCACCACCAAA | -1.77 |
| AAACTGACTCTTCTCCAGCAGC | -0.926 |

target: CHMP2A; assay: as above; conditions: shRNA

| Sequence | sensor-assay potency score (higher = more potent) |
| --- | --- |
| TTGAGTGTCTGGATCTTGAGGG | 0.547 |
| AAGTCTTTTGCCATGATGCGAA | -0.973 |
| TTCAGCTGTCTGTTCATGGTGC | 0.372 |
| ATCATTCATCATCTCCTCCTTC | -0.0683 |
| TGCAATGATTTTCTTCTCCTGG | -0.535 |
| AAACTTGCGCACATAGCGCCGG | -0.531 |
| TCTAGTTTCTGTCGCTCGCGGT | -0.825 |
| AACTTGCGCACATAGCGCCGGG | -1.16 |
| TTCATGGCTTGTGCCATCGAGT | -1.33 |
| TTTCTGTCGCTCGCGGTCCAGC | -1.66 |
| TTGTTGGACTTGAGTGTCTGGA | -0.834 |
| TTCATCTTCCTCATCACCCATG | -0.68 |

target: CHRM2; assay: as above; conditions: shRNA

| Sequence | sensor-assay potency score (higher = more potent) |
| --- | --- |
| TTAGAGTTCTCATCTTTGGAAT | -1.06 |
| TTTCATCTCCATTCTGACCTGA | 0.602 |
| TTAGTCATCTTCACAATCTTGC | 0.87 |
| TTTTGTGGTCCGCTTGACTGGG | 0.0688 |
| TTTGTGACACAGAAGTACCTGT | 0.495 |
| TTTAATGGAAACCATGACTAGG | -0.722 |
| TATTCTGCTTTTCATCTCCATT | -1.16 |
| TCATCTTCACAATCTTGCGGGC | -0.203 |
| TTCTTGTCCTTCTTTATCCTGC | -0.0112 |
| TTCATCTCCATTCTGACCTGAA | 0.399 |
| TTAAAGGTCTTCTTGAAGGTGG | 0.265 |
| TATTAGAGGCAACAGCACTGAC | -0.688 |
| TTTTGTGACACAGAAGTACCTG | 0.758 |
| TTCTTTATCCTGCTCTTGCTGG | -0.363 |
